Bioassay records (PubChem BioAssay)
The list is not random: actives were taken first. Their share in the collection is about 2.3%.
FBPA coupling cs – counter-screen for Giardia aldolase inhibitors: coupling enzyme system; coupling enzyme system counterscreen, AmpLite Red fluorescence; activity change, negative = inhibition, % at 58.2 µM, hits read low; 290,000 tested, 0.67% active; in the data active = activity change below about -30%
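First, compound is pin-transferred into glyceraldehyde-3-phosphate coupling-enzyme reagent at 57.5 uM final and held 10 min at RT. Next, substrate, coupling system and AmpLite Red are added. After 20 min RT, fluorescence (525/598 nm) is read.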
Tau fibril FP – inhibitors of human tau fibril formation; P10636; K18 P301L tau heparin fibrillization, Alexa594 FP, 6 h; Potency, µM (doses to about 57.7 µM), without a hit: top-dose activity, negative = inhibition, most hits filed as inhibitors; 280,000 tested, 0.39% active; AID 1468; note: potency is the fitted concentration of half-maximal effect; nearly all actives have a fitted effect of over 55% in size
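Human tau K18 […] P301L fragment, 15 uM unlabeled plus 0.24 uM Alexa 594-labeled tau (final), with compound and 20 uM heparin in 100 mM sodium acetate pH 7; 6 hr at 37 C, then Alexa 594 FP read.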
USP1-UAF1 inh – inhibitors of human USP1/UAF1 deubiquitinase | recombinant USP1/UAF1, Ub-Rhodamine cleavage fluorescence | Potency, µM (titrated, usually from 57.1 µM), inactives show at the highest dose activity change, negative = inhibition, actives largely listed as inhibitors | 390,000 tested, 0.23% active | AID 743255; note: potency is the fitted concentration of half-maximal effect; nearly all actives have a fitted effect of over 60% in size
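Step one: compound is pinned into 1nM USP1/UAF1 in HEPES pH 7.8 buffer with TCEP. Step two: 15 min room-temperature incubation. Step three: Ub-Rho (150nM final) starts cleavage, tracked by fluorescence over six one-minute reads.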
Tau fluor counter – counter-screen for tau fibril formation inhibitors; 280,000 tested, 0.93% active; tau K18 P301L Alexa594 fluorescence, heparin fibrillization; Potency, µM (doses to about 57.7 µM), without a hit: at the highest dose activity change, negative = decrease; note: potency is the fitted concentration of half-maximal effect; nearly all actives have a fitted effect of over 55% in size
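Human K18 P301L tau (15 uM unlabeled plus 0.24 uM Alexa 594-labeled, final) in 100 mM sodium acetate pH 7 was mixed with compound and 20 uM heparin and incubated 6 hr at 37 C.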
Tau fibril ThT – blocks human tau fibril formation measured by thioflavin T; Potency, µM (top dose mostly 57.4 µM), for the others: top-dose activity, negative = inhibition, hits mostly inhibitors; AID 1460; recombinant tau K18 P301L (four-repeat tau fragment), heparin-induced fibrillization, ThT fluorescence; 270,000 tested, 2.1% active; note: potency is the fitted concentration of half-maximal effect; nearly all actives have a fitted effect of over 55% in size
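Heparin-induced (20 uM) aggregation of recombinant human K18 P301L tau, 15 uM unlabeled with 0.24 uM labeled, pH 7 acetate buffer, 6 hr at 37 C with compound. Fibrils quantified by 30 uM ThT fluorescence after 1 hr ambient incubation.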
An asterisk follows results filed as active; ? = inconclusive; . = no result shown; ! = a repeat was not active; [ ] = dose if it differs, or a comment. Unless noted, calls come from the whole dose curve; as a rule, active = well fitted curve in the direction sought with a large enough effect; inconclusive = small, poorly fitted or top-dose-only effect, or another doubt; inactive = no such curve, though single readings can be large; an effect the other way counts as inactive or inconclusive. % is set by controls: 0 for no effect and ±100 for the full control effect.

SMILES	FBPA coupling cs	Tau fibril FP	USP1-UAF1 inh	Tau fluor counter	Tau fibril ThT
O=C(Cn1nc(Cc2ccncc2)c2ccccc2c1=O)Nc1cccc(C(F)(F)F)c1	.	-8%	-15%	-27%	-5%
O=C(O)c1ccc(N/N=C/c2ccc(-c3ccccc3)cc2)cc1	8	11%	-14%	16µM*[quencher]	8.9µM*
O=C(CCCN1C(=O)/C(=C/c2ccccc2)SC1=S)Nc1cccc(O)c1	-1	?	-17%	14µM*[quencher]	?
COc1ccc(-c2nc(/C=C3\C(C)=Nc4ccccc43)c(O)o2)cc1	-5	?	?	8.9µM*[quencher]	4µM*
Cc1cc(C)cc(NC(=S)NCc2ccc3[nH]c4c(c3c2)CCCC4)c1	-4	?	-8%	10µM*[quencher]	?
CC(=O)Nc1ccc(N2C(C(C)=O)=NN(c3ccc(Cl)cc3)C2c2sccc2C)cc1 (stereo not drawn)	0	-15%	?	28µM*[quencher]	?
COc1ccc2c(c1)-c1nc(/N=C/c3cccc(OC)c3O)sc1CC2	6	-1%	-6%	3%	6%
COc1ccc(C(C)C)cc1S(=O)(=O)NCCc1c(C)[nH]c2c(Cl)cccc12	.	2%	-17%	?	?
C=CCCC(=O)Nc1nc(C)c(-c2csc(Nc3cc(OC)ccc3OC)n2)s1	1	13%	16%	14µM*[quencher]	14µM*
O=C1NN(c2ccccc2)C(=O)/C1=C/c1ccc(Sc2cccc3ccccc23)o1	2	?	?	14µM*[quencher]	13µM*
O=C(CSc1oc(-c2ccco2)nc1S(=O)(=O)c1ccc(Br)cc1)c1ccccc1	.	-18%	-8%	?	-14%
O=S(=O)(c1ccccc1)N1CCC(c2ccncc2)CC1	.	-1%	-2%	-2%	2%
c1ccc(-c2nc3nonc3nc2-c2ccccc2)cc1	-37*	6%	-27%	-17%	-4%
CCc1ccc(C2C(C#N)=C(N)SC(N)=C2C#N)s1	-1	?	-18%	?	14µM*
CN=c1scc(-c2ccc(OC)cc2)n1/N=C(\C)c1cccnc1	1	1%	-17%	?	11µM*
O=C(Cn1sc2ccccc2c1=O)Nc1ccccc1	.	.	-6%	.	.
CCOc1ccc(C2C(C#N)=C(N)SC(N)=C2C#N)cc1OCC	-22	-1%	32µM*	?	?
CCc1ccccc1NC(=O)Cn1ccn(Cc2ccccc2)c(=O)c1=O	.	-15%	-5%	-27%	-15%
N#Cc1ccccc1OCC(=O)N1CCN(c2ccccc2)CC1	.	-5%	?	-11%	-13%
O=S(=O)(NCc1ccc(Cl)cc1)c1ccc2[nH]c3c(c2c1)CCCC3	.	2%	-18%	13µM*[quencher]	-10%
CCN(Cc1ccccc1)S(=O)(=O)c1ccc(N2CCCCS2(=O)=O)cc1	.	10%	-7%	-8%	-1%
CCOC(=O)c1ccc(NC(=O)/C(C#N)=C/c2ccc(OC)cc2)cc1	.	6%	-10%	1%	?
CC1CCCCN1S(=O)(=O)c1ccc(NC(=O)c2cccc(-n3cnnn3)c2)cc1 (stereo not drawn)	-1	?	-19%	18µM*[quencher]	9%
CCCCCCc1ccc(C(=O)CCN(C)C)cc1	6	.	.	.	.
